# Test results reported in PubChem BioAssay (Tox21).
# Records with an inconclusive call do not appear. Values without a mark were called inactive. Calls of active or inactive are those of the source. Calls come from the whole dose curve; as a rule, active = well fitted cell-killing curve with a large enough effect in the repeat runs; inconclusive = weak or mixed curves, or effect the other way; inactive = flat fitted curve, though single readings scatter.
# Experiment: qHTS assay to identify small molecule agonists of the TGF-beta/Smad signaling pathway - cell viability counter screen (AID 1346829); note: top concentration of the series differs between compounds; nearly all actives have a fitted effect of over 45% in size
# Conditions: SBE-bla HEK293T viability, CellTiter-Glo luminescence, 5 h; series mostly up to 76.8 µM
# From the text: National Center for Advancing Translational Sciences [NCATS]
# NIH Chemical Genomics Center [NCGC]
# U.S. Environmental Protection Agency [EPA]
# National Institutes of Environmental Health Sciences [NIEHS]
# National Toxicology Program [NTP]
# U.S. Food and Drug Administration [FDA]
# Transforming growth factor beta (TGF-beta) superfamily consists of a large number of structurally related dimeric proteins that act as hormones or local mediators in regulating a wide range of biological functions. This superfamily includes TGF-betas themselves, the bone morphogenetic proteins (BMPs) and the activins. These ligands induce oligomerization of serine/threonine receptor kinases and phosphorylate the cytoplasmic signaling molecules of Smad protein family. CellSensor SBE-bla HEK 293T cell line (Life Technologies, Carlsbad, CA), responsive to TGF-beta was used to screen Tox21 10K compound library for identification of agonists/antagonists of the Smad signaling pathway. This cell line contains a beta-lactamase reporter gene under control of the Smad binding element (SBE) stably integrated into HEK 293T cells. Also cytotoxicity of the compounds was tested in parallel by measuring the cell viability using CellTiter-Glo assay system in the same wells.
# Tox21 Assay Protocol Summary:
# SBE-bla HEK 293T cells were dispensed at 4,000/well in 6 uL of assay medium into black wall/clear-bottom 1536-well plates using a Multidrop Combi (ThermoFisher Scientific, Waltham, MA) dispenser. After the assay plates were incubated at 37 C and 5% CO2 for an overnight, 23 nL of compounds dissolved in DMSO, positive controls or DMSO only was transferred to the assay plate by a Pintool station (Kalypsys, San Diego, CA). The assay plates were incubated at 37 C and 5% CO2 for 5 hr. One uL of LiveBLAzer B/G FRET substrate (Life Technologies) was added using a Flying Reagent Dispenser (FRD, Aurora Discovery, San Diego, CA) and the plates were incubated at room temperature for 2 hr. Fluorescence intensity (405 nm excitation, 460 nm and 530 nm emissions) was measured using an Envision plate reader (PerkinElmer, Shelton, CT). For cytotoxicity read, 4 uL of CellTiter-Glo reagent (Promega Corporation, Madison, WI) was added to each well of the assay plates using FRD. After 30min incubation at room temperature, the luminescence intensity was measured using ViewLux plate reader (PerkinElmer).
# % is set by controls: 0 for no effect and ±100 for the full control effect.
SMILES,outcome,"activity change, negative = cytotoxicity"
CC(C)CCCC(C)N (stereo not given),inactive,
CC(C(=O)O)c1ccc(CC2CCCC2=O)cc1 (stereo not given),inactive,
O=C(O)Cc1ccc(CCNS(=O)(=O)c2ccc(Cl)cc2)cc1,inactive,
CCCCOCCOCCOCc1cc2c(cc1CCC)OCO2,inactive,
C[C@@H]1CCN(C(=O)[C@H](CCCN=C(N)N)NS(=O)(=O)c2cccc3c2NC[C@H](C)C3)[C@@H](C(=O)O)C1,inactive,
CC(C)CNCC(C)C,inactive,
NC(=O)COCCN1CCN(C(c2ccccc2)c2ccc(Cl)cc2)CC1 (stereo not given),inactive,
O=C(CCCN1CCC(O)(c2cccc(C(F)(F)F)c2)CC1)c1ccc(F)cc1,inactive,
COc1ccc2c(c1)c(CC(=O)OCC(=O)O)c(C)n2C(=O)c1ccc(Cl)cc1,inactive,
Cc1c(O)cccc1O,inactive,
COC(=O)C1=C(C)NC(C)=C(C(=O)OC)C1c1ccccc1[N+](=O)[O-],inactive,
O=C(CCCN1CCN(c2ccccn2)CC1)c1ccc(F)cc1,inactive,
O=C(c1ccccc1)C1CCCCC1,inactive,
CO[C@]12C[C@@H](COC(=O)c3cncc(Br)c3)CN(C)[C@@H]1Cc1cn(C)c3cccc2c13,inactive,
Cc1c(NC(C)C)c(=O)n(-c2ccccc2)n1C,inactive,
C[N+](C)(C)CCCCCC[N+](C)(C)C,inactive,
Cc1ccc(C#N)cc1,inactive,
CCCN(CCC)CCc1cccc2c1CC(=O)N2,inactive,
Nc1c2c(nc3ccccc13)CCCC2O (stereo not given),inactive,
CN1CCCC1,inactive,

SMILES,outcome,"activity change, negative = cytotoxicity"
COc1ccc(CCN(C)CCCC(C#N)(c2cc(OC)c(OC)c(OC)c2)C(C)C)cc1OC (stereo not given),inactive,
O=C1CCCC(=O)C1,inactive,
O=C[C@H](O)[C@@H](O)[C@H](O)[C@H](O)CO,inactive,
O=C(O)CN(CCOCCOCCN(CC(=O)O)CC(=O)O)CC(=O)O,,0.742% [at 0.29 µM]
NS(=O)(=O)c1ccc(C(=O)O)cc1,inactive,
CCC(C)C1CCCCC1=O (stereo not given),inactive,
CCCC(=O)O[C@]1(C(=O)CO)CC[C@H]2[C@@H]3CCC4=CC(=O)CC[C@]4(C)[C@H]3[C@@H](O)C[C@@]21C,inactive,
C[C@H]1C[C@@H](O)CC(C)(C)C1,inactive,
CC(C[N+](C)(C)C)OC(N)=O (stereo not given),inactive,
CO/N=C(/C(=O)N[C@@H]1C(=O)N2C(C(=O)OCOC(=O)C(C)(C)C)=C(C)CS[C@H]12)c1csc(N)n1,inactive,
Cc1cccn2c(=O)c(-c3nnn[nH]3)cnc12,,2.08% [at 15.8 µM]
COc1ccccc1OCC(O)CN1CCN(CC(=O)Nc2c(C)cccc2C)CC1 (stereo not given),inactive,
OCCOc1ccc(OCCO)cc1,inactive,
COc1cc(C(=O)N2CCCCCCC2)cc(OC)c1OC,inactive,
C/C=C(\C)C#N,inactive,
Cc1sccc1Br,inactive,
OC[C@]1(O)OC[C@@H](O)[C@H](O)[C@@H]1O,inactive,
O=C(O)CCCc1ccccc1,inactive,
c1ccc([C@H]2CN3CCSC3=N2)cc1,inactive,
CCOC(=O)Nc1ccc(NCc2ccc(F)cc2)nc1N,inactive,
